# From PubChem
# CHO-K1 Ca ag: M1 agonist counterscreen hit in parental CHO-K1 cells; Fluo-8 calcium fluorescence; scaled to maximal ATP response, vehicle zero; activation, % at 3 µM; 360,000 compounds, 0.48% hits; AID 602248; in the data active = activation above about 15%;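 also: untransfected CHO-K1 host cells lacking M1 receptor as counterscreen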
# CHO-K1 Ca PAM: nonselective activator or artifact in parental CHO-K1 calcium assay; ATP EC20, Fluo-8 calcium fluorescence; 0% at ATP EC20, 100% at ATP max; activation, % at 3 µM; 360,000 compounds, 0.02% hits; AID 602247;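 active = activation above the run cutoff, the mean activation of all test compounds plus 3 SD, cut at about 40% in these data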;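 also: peak over basal fluorescence ratio in a 140 s read after ATP addition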
# ANO1 activ: activates or potentiates the mouse TMEM16A chloride channel | B-score at 10 µM | HEK293 TMEM16A/YFP-H148Q/I152L, iodide quench fluorescence; stronger effect = lower value | 340,000 compounds, 0.3% hits | Q8BHY3;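 active = fluorescence-ratio B-score plate-corrected deviation score at least 3 library SD below zero, with starting fluorescence score within 5 deviations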;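 also: channel opened by trigger with iodide after compound preincubation; score built on the fluorescence ratio of max minus min over baseline; more negative score means more quench and so TMEM16A activation or potentiation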
# ANO1 block: mouse TMEM16A channel inhibition, primary screen. HEK293 TMEM16A/YFP iodide influx fluorescence, ionomycin. normalized B-score (activity score, 25-100; higher = stronger inhibition) at 10 µM. 310,000 compounds, 1.2% hits;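 active = ratio plate-corrected score three or more library SD toward inhibition, starting fluorescence score within five deviations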;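 also: score derived from kinetic fluorescence span divided by baseline fluorescence per well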
# CHO-K1 Ca antag: nonselective inhibitor or artifact in parental CHO-K1 cells. ATP-induced calcium, Fluo-8 fluorescence. inhibition, % at 3 µM. 360,000 compounds, 0.6% hits. AID 602250;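 active = inhibition above a per-plate cutoff, the plate's mean sample inhibition plus 3 SD, cut at about 24% in these data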;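 also: 0% = DMSO plus EC80 ATP and 100% = DMSO alone without ATP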
# NTR1 ag: NTR1 (human) agonism. activation, % at 20 µM. NTR1-U2OS beta-arrestin-GFP spot imaging, agonist mode. 330,000 compounds, 0.17% hits. P30989;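 active = activation at or above 40% of the spot to cytoplasm intensity ratio, with at least 20 cells analyzed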;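 also: 0% = DMSO without peptide and 100% = 100 nM NTR1 peptide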
# Target sequence (P30989 whole entry, looked up): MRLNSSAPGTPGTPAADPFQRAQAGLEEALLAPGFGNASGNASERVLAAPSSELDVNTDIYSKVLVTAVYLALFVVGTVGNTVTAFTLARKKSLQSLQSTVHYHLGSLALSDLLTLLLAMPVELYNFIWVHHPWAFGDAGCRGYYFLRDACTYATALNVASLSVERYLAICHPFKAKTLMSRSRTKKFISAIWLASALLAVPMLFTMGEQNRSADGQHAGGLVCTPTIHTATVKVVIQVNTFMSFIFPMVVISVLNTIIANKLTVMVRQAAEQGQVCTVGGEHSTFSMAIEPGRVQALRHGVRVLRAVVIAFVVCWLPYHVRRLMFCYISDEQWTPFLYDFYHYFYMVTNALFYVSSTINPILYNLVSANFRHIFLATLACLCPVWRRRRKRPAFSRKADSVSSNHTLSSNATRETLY
# * = called active by the depositor; i = inactive; / = not tested or not shown. Most compounds without a hit are left out; they make up all but 2.2% or so of the library.
SMILES,CHO-K1 Ca ag,CHO-K1 Ca PAM,ANO1 activ,ANO1 block,CHO-K1 Ca antag,NTR1 ag
O=C(COC(=O)c1cc(-c2ccccc2)nc2ccccc12)NCC1CCCO1 (stereo unspecified),1,2,i,i,-9,4
CCOC(=O)c1c(C)n(C)c2ccc(OCC(O)CNCCc3ccccc3)cc12 (stereo unspecified),12,4,i,i,31*,7
NC(=O)C1=C(c2ccccc2)c2ccccc2C1=O,2,-18,-6.3*,/,28*,/
Cc1cccc(C(=O)Nc2sc(C)c(-c3ccccc3)c2C#N)c1,0,7,i,i,-2,5
COc1ccc(CCNc2ncnc3c2oc2ccccc23)cc1OC,15,-10,i,100*,44*,14
COc1ccc(Cl)cc1Nc1nc(Cl)nc(NCCO)n1,0,14,/,/,3,/
O=C(NNC(=S)NC(=O)c1ccc(Br)cc1)c1cccc([N+](=O)[O-])c1,21*,7,i,i,-11,4
Cc1ccc(CC(=O)N(C)CC(=O)Nc2ccc(N3CCOCC3)cc2)cc1C,0,-26,i,i,25*,-1
OC(CN1CCOCC1)Cn1c(-c2cccc(Cl)c2)nc2ccccc21 (stereo unspecified),0,-10,i,i,28*,-3
N#CC1=C(SCC(=O)NC2CC2)NC(=O)C(C#N)C12CCCCC2 (stereo unspecified),8,9,i,i,-20,-1
COC(=O)c1ccc(CSc2nc(-c3ccccc3)cs2)o1,0,10,i,25*,-14,0
CC(C)Cn1c(-c2ccco2)n[nH]c1=S,1,16,i,25*,-9,-1
CC(=O)c1ccc(NC(=S)NC(C)c2ccc(Cl)cc2Cl)cc1 (stereo unspecified),4,-11,i,100*,12,9
O=C(CN1C(=O)NC2NC(=O)NC21)N/N=C/c1ccc(F)cc1 (stereo unspecified),0,-4,-7.5*,i,-8,0
O=C(NCc1ccc2c(c1)OCO2)C1CCN(S(=O)(=O)c2cccs2)CC1,0,5,i,i,2,-3
CC(C)NC(=O)C1Cc2c(-c3ccc(Cl)cc3)ccnc2O1 (stereo unspecified),0,6,/,/,-4,/
O=C(NC(=S)Nc1ccccc1N1CCCC1)c1ccco1,0,-27,-6.9*,i,20,-1
CCOc1ccc(OCCC(=O)OCC(=O)Nc2ccc(C)c(S(=O)(=O)N3CCCCC3)c2)cc1,12,-26,i,100*,12,2
CCN(CC(=O)Nc1ccc2c(c1)OCCO2)C(=O)C(C)Oc1ccc(F)cc1 (stereo unspecified),0,7,i,/,-10,/
CC(C)(C)S(=O)N1Cc2cc(C(=O)NCC(F)(F)F)nc(-c3cccc(-c4cccc(F)c4)c3)c2[C@@H]1CCO (stereo partly specified),5,3,/,/,21,/
CC1CC(C)CN(c2ccc(-n3cnnn3)cc2[N+](=O)[O-])C1 (stereo unspecified),0,19,i,i,-10,4
COc1ccc(C(=O)/C=C/C(=O)N(CC(=O)NC2CCCCC2)CC2CCCO2)c(O)c1 (stereo unspecified),4,11,-6*,100*,3,23
CC1(Oc2cccc(C#N)c2)CCN(Cc2ccccc2OC(F)F)C1 (stereo unspecified),0,0,/,/,6,/
CCCc1nc2c(Cl)cc(C(F)(F)F)cn2c1Cc1ccc(OC)cc1C,0,19,/,/,-11,/
O=S(=O)(Nc1ccc2c(c1)OCCO2)c1ccc(F)c(F)c1,5,17,i,i,-7,-1
SMILES,CHO-K1 Ca ag,CHO-K1 Ca PAM,ANO1 activ,ANO1 block,CHO-K1 Ca antag,NTR1 ag
COc1ccc(C2=CC(=O)C[C@H](c3ccc(F)cc3)C2)cc1F,1,10,-6.6*,/,-18,6
NC(=O)c1cccc(Nc2nc(C(N)COCc3ccccc3)cs2)n1 (stereo unspecified),1,17,/,/,-3,/
Cc1c(N=Cc2nc3ccccc3[nH]2)c(=O)n(-c2ccccc2)n1C,0,-6,-13*,i,31*,0
CC(C)C[C@H]1CN(CCCC[C@@H]2CNC(=O)C(=O)N2CCc2ccccc2)C(=O)C(=O)N1Cc1ccccc1,0,15,/,/,-11,/
CCOc1ccccc1NC(=O)CN(c1ccc(OC)cc1OC)S(=O)(=O)c1ccccc1[N+](=O)[O-],1,13,-5.2*,i,0,1
Cn1c(CSCc2ccc(F)cc2)nnc1SCC(=O)Nc1nccs1,5,9,i,i,26*,-1
N#C/C(=N\Nc1ccc([N+](=O)[O-])cc1)C(N)=S,9,-16,i,100*,17,0
C/C=C/c1ccc(OCC(=O)Nc2ccc(OC)c(OC)c2)c(OC)c1,7,9,i,i,-2,-1
CCc1nc2ccc(C(=O)Nc3ccc(C(N)=O)cc3)cn2c1N(CCC(C)C)CCN(C)C,0,7,/,/,-3,/
C[C@@H]1CN([C@@H](C)CO)C(=O)c2cc(Br)cnc2O[C@H]1CN(C)C(=O)c1ccccc1F,0,6,/,/,-8,/
CC(C)(C)C(=O)/C=c1\s/c(=C\c2ccc(-c3ccc([N+](=O)[O-])cc3)o2)c(=O)n1CC(=O)NC(N)=O,16*,-10,i,i,26*,-3
COc1ccc(N(C(=O)C(C)C)S(=O)(=O)c2ccc3c(c2)n(C)c(=O)n3C)cc1,1,17,i,i,7,0
Cc1sc2nc(CN3CCOCC3)nc(N3CCC(C(N)=O)CC3)c2c1C,0,-16,i,i,25*,0
Cc1cc2c(cc1C)CSC(c1ccc3ccccc3c1O)SC2,0,13,i,i,-1,10
COc1ccc(NC(=O)CCN2CCN(S(=O)(=O)c3ccc(C(C)C)cc3)CC2)cc1,18*,21,i,i,-38,1
CC1(C)OC(=O)C(=Cc2ccc(-c3ccc(S(N)(=O)=O)cc3)o2)C(=O)O1,1,16,-6.2*,i,0,-1
Nc1cc(Br)cc2c1[nH]c(=O)c1ccccc12,0,10,/,/,-6,/
Cc1c(N=Nc2c(-c3ccc([N+](=O)[O-])cc3)[nH]n(C(N)=S)c2=O)cccc1[N+](=O)[O-],0,-8,i,/,-2,/
COc1cc(NC(=O)c2ccno2)cc(C(=O)Nc2cccc(C(F)(F)F)c2)c1,17*,-14,i,i,12,-1
CCC/C=C/c1ccc(CN2C(C)C(=O)N(Cc3cn(CCC4OCCCO4)nn3)CCS2(=O)=O)cc1 (stereo unspecified),0,2,/,/,-8,/
COc1ccc(OCCN2CCN(C(=O)c3ccc(OC(F)F)c(OC)c3)CC2)cc1,10,2,i,i,-5,0
COc1ccc(CNC(=O)C2(C)Cc3c(-c4cccc(NC(C)=O)c4)ccnc3O2)cc1OC (stereo unspecified),0,13,/,/,-9,/
CCN(CC)c1ccc(N)cc1,4,-12,i,/,8,5
COc1ccccc1-c1ccc(SCC(=O)N2CCOCC2)nn1,0,5,i,i,-7,0
CCn1c(SCC(=O)Nc2cccc(C)c2)nc2c(c1=O)SC(C)C2 (stereo unspecified),1,-3,i,i,35*,2
N#Cc1cc(C(=O)c2ccccc2O)cn(-c2ccc(Cl)cc2)c1=O,2,-6,i,i,-2,0
